The source made the active and inactive calls. How the source made its calls: active means hit-call score of the fitted dose curve at least 0.9, where 1 is the maximum; inactive means score below 0.9.

Read-out in the assay: Pro-epidermal growth factor (Homo sapiens) (UniProt P01133)
The assay is described as follows: LTEA_HepaRG_EGF: Life Technologies and Expression Analysis (LTEA) Assay for Epidermal growth factor (EGF) using HepaRG (AID 2283489). As to conditions: mRNA level, 48 h; actives raise or lower the signal. The protocol: LTEA_HepaRG is a cell based, multiplexed-readout assay that uses HepaRG, a human liver cell line, with measurements taken at 48 hours after chemical dosing on a 96-well plate.LTEA_HepaRG_EGF is one of 102 assay component(s) measured in the LTEA HepaRG cell culture assay. It is a marker of Cell proliferation, survival, death.Data from the assay component LTEA_HepaRG_EGF was analyzed into 1 endpoint. This assay endpoint, LTEA_HepaRG_EGF, was analyzed with bidirectional fitting relative to DMSO as the negative control and baseline of activity. Using a type of inducible reporter, measures of mRNA induction for gain or loss-of-signal activity can be used to understand regulation of transcription factor activity. To generalize the intended target to other relatable targets, this assay endpoint is annotated to the growth factor intended target family, where the subfamily is EGF-like domain.
A total of 1060 chemcials from the ToxCast library were tested in eight-point concentration-response experiments. Cell culture and cytotoxicity assays were conducted at Thermo Fisher Scientific's Custom Services facility (Madison, WI). A single lot of human HepaRG cells (Thermo Fisher Scientific, Frederick, MD) was used for the cell culture experiments. 96-well format collagen type I coated plates of human HepaRG cells were prepared using established methods. Briefly, cryopreserved HepaRG cells were thawed, plated at a density of approximately 100,000 cells/well in HepaRG Thaw, Plate, and General Purpose media (HPRG770, Thermo Fisher Scientific), and incubated for 48 hours. 0.5% DMSO was selected as vehicle control to balance the requisite need of DMSO in HepaRG cultures to maintain differentiation (for example, baseline metabolism, proportions of hepatocytes vs. cholangiocytes), while enabling further hepatic receptor pathway activation (for example, PXR and CAR) in response to chemical exposure. 48 hours after plating, the culture medium was replaced with HepaRG Serum-Free Incudtion Media. Cells were exposed to each test chemical in duplicate and maintained in CO2 incubators for another 48 hours. Chemical plates were thawed to room temperature and 200x concentrations of treatment groups were prepared. 8-point conentration-reponse curves were made with the highest exposure at 100 uM, followed by half-log dilutions, all in 0.5% DMSO. Each test plate contained variouse controls, induction positive controls (1mM phenobarbital), cytotoxicity positive controls ([…] aflatoxin B1), vehicle controls (0.5% DMSO), and total lysis controls (0.5% DMSO). Cell morphology images were taken using an Essen IncuCyte FLR automated microscope, with six 96-well plates imaged in about 24 minutes. Images were captured and exported and JPEG files. Spent culture media was transfered to black-well plates for the LDH assay, and remaining media was sorted at -80 C for later use. Cells were treated with RLT buffer and frozen until shipped for gene expression analysis. Total RNA was isolated from the cell suspension in 75 uL of Buffer RLT (Qiagen, Germantown, MD 20874) by Quintiles/Expression Analysis (Durham, NC) using a custom isolation procedure. Total RNA from each plate well was transferred to a preamplification plate. Fluidigm's 96.96 Dynamic ArrayTM (Fluidigm, Amsterdam, the Netherlands) technology was used for gene expression analyses by quantitative reverse transcription polymerase chain reaction (qRT-PCR, performed by Quintiles/Expression Analysis, Durham, NC)89. Standard TaqManTM Assays (Applied Biosystems/ThermoFisher Scientific, Foster City, CA) were used to assess the expression of 93 genes selected based on their selectivity and sensitivity to important hepatic receptors known to be modulated by environmental chemicals; importance in human hepatocyte functionality; and hepatotoxicity. […]
As to `COc1ccc(O)c(C(C)(C)C)c1`, the outcome was inactive.

With `Cc1cc(O)ccc1Cl`, the compound was classed as inactive.

For `O=C(NC(=O)c1cc(F)c(F)cc1Cl)Nc1cc(F)ccc1N1CCC(C(=O)O)CC1`, the compound was called inactive.

As to `CC1=C2C[C@H]3[C@@H](CC=C4C[C@@H](O)CC[C@@]43C)[C@@H]2CC[C@]12O[C@@H]1C[C@H](C)CN[C@H]1[C@H]2C`, the result was inactive.

As to `C1CC2OC2CC1C1CO1` (stereo not given), the compound was classed as inactive.

On to `COS(=O)(=O)OC`, for which the compound was called inactive.

Regarding `CCCCCCCCCC[N+](C)(C)CCCCCCCCCC`, the result was inactive.

Take `CC#Cc1cc(C)nc(Nc2ccccc2)n1`: the compound was classed as inactive.

As for `ClC1=C(Cl)[C@]2(Cl)[C@@H]3[C@@H]4C[C@@H]([C@H]5O[C@@H]45)[C@@H]3[C@@]1(Cl)C2(Cl)Cl`, the compound was classed as inactive.

Turning to `CCOC(=O)C(O)(c1ccc(Cl)cc1)c1ccc(Cl)cc1`, the call was inactive.

Take `CCNc1nc(NC(C)C)nc(SC)n1`: the outcome was inactive.

On to `CCC(=O)O[C@H]1CC[C@H]2[C@@H]3CCC4=CC(=O)CC[C@]4(C)[C@H]3CC[C@]12C`, for which the result was inactive.

Regarding `CC(C)(c1ccccc1)c1ccc(O)cc1`, the call was inactive.

As to `ClC(Cl)=C(c1ccc(Cl)cc1)c1ccc(Cl)cc1`, the call was inactive.

Take `ClC1=C(Cl)[C@]2(Cl)[C@@H]3[C@@H](Cl)[C@H]4O[C@H]4[C@@H]3C1(Cl)C2(Cl)Cl`: the compound was called inactive.

Consider `CCC(C)c1cc([N+](=O)[O-])cc([N+](=O)[O-])c1O` (stereo not given), for which the half-maximal activity concentration (AC50) (usually the concentration giving half of the maximal activity seen) was 1.97 µM (active).

On to `Clc1ccc(Cl)cc1`, for which the outcome was inactive.

As to `CC(C)(O)C(=O)Nc1ccc([N+](=O)[O-])c(C(F)(F)F)c1`, the AC50 was 0.0411 µM (active).

For `Oc1ccc(Cl)cc1Cl`, the compound was called inactive.

`N#Cc1ccc(N(CC(N)=O)CC(F)(F)F)cc1C(F)(F)F`: the compound was called inactive.

On to `CC(c1ccc(O)cc1)(c1ccc(O)cc1)c1ccc(O)cc1`, for which the outcome was inactive.

On to `C=CC(N)=O`, for which the result was inactive.

Consider `CCCN(CCC)N=O`, for which the compound was called inactive.

In the case of `CCCCCCCCOC(=O)c1ccccc1C(=O)OCCCCCCCC`, the call was inactive.

Turning to `O=NN(c1ccccc1)c1ccccc1`, the compound was called inactive.

For `C=CC(=O)NCNC(=O)C=C`, the call was inactive.

For the compound `Cc1ccc(O)c(C)c1`, the compound was classed as inactive.

Take `O=C(NC(=O)c1c(F)cccc1F)Nc1cc(Cl)c(OC(F)(F)C(F)F)c(Cl)c1`: the compound was called inactive.

Regarding `Cc1ccccc1CO[C@@H]1C[C@@]2(C(C)C)CC[C@]1(C)O2`, the outcome was inactive.

Regarding `CC(C)C(=O)OCC(C)(C)C(OC(=O)C(C)C)C(C)C` (stereo not given), the call was inactive.

Consider `C[C@]12CCC(=O)C=C1CC[C@@H]1[C@@H]2CC[C@@]2(C)[C@H]1CC[C@]2(C)O`, for which the result was inactive.

In the case of `Oc1ccc(C(c2ccc(O)cc2)(C(F)(F)F)C(F)(F)F)cc1`, the AC50 was 80.1 µM (active).

Regarding `Oc1c(Cl)c(Cl)c(Cl)c(Cl)c1Cl`, the AC50 is 25.5 µM (active).

For the compound `Clc1ccc(C(Cl)(Cl)Cl)cc1`, the result was inactive.

As for `Nc1ccc(-c2ccc(N)cc2)cc1`, the call was inactive.

Consider `O=S(=O)(O)C(F)(F)C(F)(F)C(F)(F)C(F)(F)F`, for which the compound was called inactive.

Take `CCSC(=O)N(CC)C1CCCCC1`: the compound was classed as inactive.

As for `O=C(O)C(F)(F)C(F)(F)C(F)(F)C(F)(F)C(F)(F)C(F)(F)C(F)(F)C(F)(F)C(F)(F)F`, the AC50 is 76.1 µM (active).

On to `O=C(O)C(F)(F)C(F)(F)C(F)(F)C(F)(F)C(F)(F)C(F)(F)C(F)(F)C(F)(F)F`, for which the result was inactive.

On to `ClC1=C(Cl)[C@]2(Cl)[C@@H]3[C@H]4C[C@H]([C@@H]5O[C@H]45)[C@@H]3[C@@]1(Cl)C2(Cl)Cl`, for which the outcome was inactive.

For the origin of these results see PubChem BioAssay (EPA / NIEHS).
